Data on 109 compounds can be found in PubChem BioAssay AID1240 (Sanford-Burnham Center for Chemical Genomics, 2008).

The structures appear in SMILES notation. In all, about 50,000 compounds went through this assay and about 800 (1.6%) showed an effect of 50% or more. The sample as a whole holds a higher share of strong results than the screen did.

In this assay the target is Bcl-2-like protein 10 (Homo sapiens) (UniProt Q9HD36). The experiment in a line: Phenotype converters, Bcl-B/TR3 peptide binding displacement, primary biochemical FP (AID 1240).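 Further: 0% = Bcl-B with tracer peptide and DMSO and 100% = tracer peptide lacking Bcl-B.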 The following applies: GST-Bcl-B / FITC-TR3 peptide fluorescence polarization; stronger effect = higher value; compound at 3.75 mg/L.
Bcl-2-like protein 10 (Homo sapiens), sequence (Q9HD36 whole entry, looked up): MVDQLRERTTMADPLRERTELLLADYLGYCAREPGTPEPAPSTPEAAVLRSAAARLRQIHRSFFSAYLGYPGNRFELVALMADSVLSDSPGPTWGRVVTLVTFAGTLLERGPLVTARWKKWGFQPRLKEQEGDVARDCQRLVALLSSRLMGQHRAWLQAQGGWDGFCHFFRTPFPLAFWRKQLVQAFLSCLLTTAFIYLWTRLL
Take `C/C(=N\NC(=O)COc1ccc(Cl)cc1Cl)c1cccnc1`: the displacement was 1.9%. For `COc1cc(/C=N/N2C(=O)c3ccccc3C2=O)c([N+](=O)[O-])cc1OC`, the displacement was found to be -1.8%. As to `Cc1cc(C=C2C(=O)c3ccccc3C2=O)c(-c2ccccc2)n1-c1ccccc1`, the displacement came to 68%.

Take `Cc1ccc(CNC(=O)C(=O)NC(C)C)cc1`: the displacement was found to be 4.4%.

Consider `CCOC(=O)c1cnn(-c2ccccc2)c1NC(=O)c1ccccc1`, for which the displacement was 2.4%. `COc1ccc(C=C2C(=O)c3ccccc3C2=O)c(O)c1`: the displacement is 18.4%. The value for `CCCCc1ccc(/C=C2/C(=O)ON=C2c2ccccc2)s1` was 40.8%; that for `O=C1C2ON(c3ccc(Cl)cc3)C(c3cccs3)C2C(=O)N1c1cccc(C(F)(F)F)c1` (centres undefined) was -18.1%. The value for `COc1ccc(C(=O)Oc2ccc(/C=C3\SC(N)=NC3=O)cc2)cc1` was 10.1%; that for `O=C1c2ccccc2-n2c1cc(C=Nc1ccc(Cl)cc1)c2O` was 112%; that for `O=C1NC(=O)N(c2ccccc2)C(=O)/C1=C\c1ccc(-c2ccc(F)cc2)o1` was 137%.

Regarding `Cc1cc(/C=C2/NC(=O)NC2=O)c(C)n1-c1ccc(Cl)cc1`, the displacement is 10.7%. On to `O=C(NNC(=O)c1ccc2c(c1)OCO2)NC1CCCCC1`, for which the displacement is 10.1%. The value for `CCOC(=O)C1=C(C)N=c2s/c(=C\c3cccc([N+](=O)[O-])c3)c(=O)n2C1c1ccc(C)cc1` (centres undefined) was 16.1%. The value for `O=C(c1cccc(F)c1)N1CCN(c2ccccc2)CC1` was -5.4%; that for `Nc1sc(=S)nc2sc3c(c12)CCN(Cc1ccccc1)C3` was 74%; that for `N#C/C(=C\c1ccc(O)cc1)c1nc(-c2ccc(-c3ccccc3)cc2)cs1` was 21.6%. `CC(C)CNC(=O)C(=O)Nc1ccc(Oc2ccccc2)cc1`: the displacement came out at 5.2%. For `CC(C)CC(NC(=O)c1ccco1)C(=O)O` (centres undefined), the displacement is 9.5%. The value for `O=C1OC(c2ccccc2F)=N/C1=C\c1cccc([N+](=O)[O-])c1` was 9.9%; that for `COCCCNC(=O)CN(c1cccc([N+](=O)[O-])c1)S(=O)(=O)c1ccccc1` was 11.1%; that for `CCC(=O)Nc1nc(C23CC4CC(CC(C4)C2)C3)c(C)s1` was -2.7%. On to `CCC(=O)N1CCN(c2nc3ccc([N+](=O)[O-])cc3s2)CC1`, for which the displacement worked out at -8.8%. On to `COc1ccc(-c2nc3ccccc3o2)cc1NC(=O)c1ccc(Br)o1`, for which the displacement stood at 63%.

As for `Cc1cc(C)c(-n2c(O)c(/C=C3\C=Nc4ccccc43)c(=O)[nH]c2=O)c(C)c1`, the displacement is -4.1%.

Take `N#C/C(=C\c1cn(CC(=O)Nc2ccccc2)c2ccccc12)C(=O)NCc1ccccc1`: the displacement was determined as 61.2%. With `O=C1S/C(=C/c2ccc(Cl)c(Cl)c2)C(=O)N1c1ccccc1`, the displacement is 17.9%. In the case of `COc1ccc(C/C(N)=N/OC(=O)c2ccccc2Cl)cc1`, the displacement amounted to -0.1%. The value for `O=C(COc1ccccc1[N+](=O)[O-])Nc1cc(-c2nc3ccccc3o2)ccc1Cl` was 91.6%; that for `CC1=C(C(=O)Nc2ccc(C)cc2)C(c2ccc([N+](=O)[O-])cc2)NC(=O)N1` (centres undefined) was -3.6%. `CCOc1cc(/C=C2\SC(=S)N(C)C2=O)ccc1O`: the displacement was -6.7%. The value for `O=c1ccc([N+](=O)[O-])ccc1Nc1ccccn1` was 58.1%; that for `CCC12C(=O)C(CC)(C(c3ccccc3)=C1c1ccccc1)C1C(=O)N(c3ccccc3[N+](=O)[O-])C(=O)C12` (centres undefined) was 2%. As to `Cc1ccc(/C=C2\SC(=Nc3ccc(O)cc3)NC2=O)cc1`, the displacement is 0.1%. The value for `COc1ccc(/C=C(\C#N)c2nc(-c3ccc(C)cc3)cs2)cc1` was 4.5%. Take `O=C1NC(=Nc2ccc(Cl)cc2)SC1Cc1cccc([N+](=O)[O-])c1` (centres undefined): the displacement is -4.7%. The value for `CCOc1cc(/C=C(\C#N)c2nc3ccccc3s2)ccc1O` was 0%.

As for `COc1ccccc1CNC(=O)c1cccc(Cl)c1`, the displacement was -6.1%.

For the compound `COc1ccc(C2/C(=C(\O)c3ccc(F)cc3)C(=O)C(=O)N2c2nncs2)cc1` (centres undefined), the displacement is 11%.

Turning to `COc1ccc(-n2cnc3cc(Nc4nnc(C)c5ccccc45)ccc32)cc1`, the displacement is 0.8%. As for `CCOC(=O)c1c(C)[nH]c(N=Nc2ccc(C)cc2)c1C`, the displacement was 2.4%. Consider `O=C(Nc1ccc2oc(-c3ccc(Cl)cc3Cl)nc2c1)c1ccc2c(c1)OCCO2`, for which the displacement was 2.1%. The value for `CCC1=NN2C(=N)/C(=C/c3ccc(-c4cccc([N+](=O)[O-])c4)o3)C(=O)N=C2S1` was 124%; that for `Cc1ccccc1/C=C1/SC(=Nc2ccc(F)cc2)NC1=O` was 7.8%; that for `Cc1ccc(-c2noc(-c3cccc([N+](=O)[O-])c3C)n2)cc1` was 6.9%. On to `CCOc1ccc(C(=O)Nc2cccc3nsnc23)cc1[N+](=O)[O-]`, for which the displacement came to 10.7%. On to `CCOC(=O)C1=C(C)N=c2s/c(=C\c3ccc(N(CC)CC)o3)c(=O)n2C1c1ccc(OC)c(OC)c1` (centres undefined), for which the displacement amounted to -25%.

For the compound `O=C1NC(=S)N(c2ccc(Cl)cc2)C(=O)C1=Cc1ccsc1`, the displacement is 8.3%. For the compound `CNCCOc1nc(-c2ccccc2)cc(-c2ccccc2)n1`, the displacement came out at -7.8%. The value for `O=C(N1CCCCC1)C12CC3CCC(CC(C3)C1)C2` was 6.3%; that for `Fc1ccc(-c2ccc(/C=N/n3cnnc3)o2)cc1` was 7.8%. On to `COc1ccccc1OCCCN1CCOCC1`, for which the displacement was -1.3%.

Turning to `Cc1cc(/C=C2/NC(=O)NC2=O)c(-c2ccccc2)n1-c1ccccc1`, the displacement stood at -5.1%.

Consider `Cc1cc(C)c(/C(O)=C/c2nc3ccccc3oc2=O)c(C)c1`, for which the displacement is 13.8%.

Consider `Cc1cccc(OCC(=O)NC(C)c2ccccc2)c1` (centres undefined), for which the displacement came out at -5.2%.

Turning to `O=C(O)CCC(=O)Nc1ccc2nn(-c3ccccc3)nc2c1`, the displacement is 3.6%. Regarding `O=C1c2ccccc2-c2onc3ccc(N4CCCCC4)c1c23`, the displacement was 145%. `CCOc1ccc(N2C(=O)S/C(=C\c3ccc(OC)cc3)C2=O)cc1`: the displacement is 13.2%. In the case of `CCOc1ccc(N2C(=O)S/C(=C\c3ccccc3OC)C2=O)cc1`, the displacement was found to be 32.7%. The value for `CC(C)NC(=O)COc1ccc(C=C2C(=O)NC(=O)NC2=O)cc1` was 1.8%.

In the case of `Cc1onc(-c2c(F)cccc2Cl)c1C(=O)NCc1ccccn1`, the displacement worked out at -5.5%. In the case of `CCc1ccc(NC(=O)CC2Nc3ccccc3NC2=O)cc1` (centres undefined), the displacement is -35.7%. The value for `COc1ccc(Cl)cc1C(=O)N(Cc1ccccc1)C(C)C` was 11.9%; that for `Cc1ccc(-c2nn(-c3ccccc3)cc2C=O)o1` was -0.3%. For `O=C(CN1C(=O)CCC1=O)NCCc1ccccc1`, the displacement worked out at -5.5%. Regarding `COc1cc(OC)c(NC(=O)c2ccccc2C)cc1Cl`, the displacement was determined as -12%. Turning to `COc1ccc(CC(=O)N=Nc2c(O)n(CN3CCN(C)CC3)c3ccccc23)cc1`, the displacement stood at -3%. Take `O=C(Nc1cccnc1)c1ccc(-c2ccccc2[N+](=O)[O-])o1`: the displacement is 48.4%. The value for `CCOC(=O)C1=C(C)N=c2s/c(=C\C=C\c3ccco3)c(=O)n2C1c1ccc(OC)cc1` (centres undefined) was 63.9%. On to `O=C1NC(=S)N/C1=C/c1ccc(N2CCOCC2)cc1`, for which the displacement was determined as 94.5%. In the case of `COc1cc(OC)c(C(=O)N2CC(=O)Nc3ccccc32)c(OC)c1`, the displacement was 4.9%. The value for `CC(=O)N(c1ccc(Br)cc1)C1SC(=O)N(c2cccc(C)c2)C1=O` (centres undefined) was -0.5%; that for `O=C1OC(c2ccccc2F)=N/C1=C\c1ccc2c(c1)OCO2` was 80%; that for `COc1cccc(OCCn2cc(C=C3C(=O)NC(=O)NC3=O)c3ccccc32)c1` was 15.2%. Turning to `S=C1NCCOCCOCCOCCNC(=S)N2CCOCCOCCN1CCOCC2`, the displacement is 14.7%.

As for `NC1=NC(=O)/C(=C\C=C\c2ccccc2)S1`, the displacement turned out to be 154%. Turning to `COc1ccc(C2CC(O)C(C)C(c3ccc(OC)cc3)N2)cc1` (centres undefined), the displacement was 7.8%. The value for `CCC1=NN2C(=N)/C(=C/c3ccc(-c4ccc(Cl)cc4)o3)C(=O)N=C2S1` was 66.7%. Take `Cc1ccc(N2C(=O)C(=O)/C(=C(/O)c3ccccc3)C2c2ccc(O)cc2)cc1Cl` (centres undefined): the displacement stood at -3.5%. For `COc1ccc(-c2cc(=O)oc3cc(OC(C)=O)ccc23)cc1`, the displacement amounted to -5.1%. For the compound `COc1c(Cl)cc(C(=O)Nc2c(C)cccc2C)cc1Cl`, the displacement was 6.7%. Take `N#C/C(=C\N1CCOCC1)c1ccccc1`: the displacement came out at -0.9%. `COc1cc(OC)cc(-c2nc3ccc(C)cc3c(=O)o2)c1`: the displacement was -17.8%.

On to `CN(C)c1cccc2c(C(NS(=O)(=O)c3ccccc3)C(Cl)(Cl)Cl)ccc(N(C)C)c12` (centres undefined), for which the displacement came out at 144%.

In the case of `C=C(C)C1CC=C(C)/C(=N/NC(=O)c2cccc(C)c2)C1` (centres undefined), the displacement is 14.9%.

As for `CCCC(C)NC(=O)c1ccc(Cl)c([N+](=O)[O-])c1` (centres undefined), the displacement was -0.1%. Turning to `CCOc1ccc(N2C(=O)NC(=O)/C(=C\c3ccc(-c4ccccc4C(=O)O)o3)C2=O)cc1`, the displacement turned out to be 14.1%. As for `CCn1cc(/C=C2\C(=O)NC(=O)N(c3ccccc3)C2=O)c2ccccc21`, the displacement was 25.2%.

`O=C(Cc1ccc(Br)cc1)Nc1cc([N+](=O)[O-])ccc1Cl`: the displacement came out at 4.4%. On to `CCOC(=O)c1c(C)oc2cc(Br)c(OCC(=O)OCc3ccccc3)cc12`, for which the displacement was 10.8%. Consider `CCc1cc(C)cc(OCCn2cc(C=C3C(=O)NC(=S)NC3=O)c3ccccc32)c1`, for which the displacement was found to be 14.7%. The value for `O=C(NC1=Nc2cccc3cccc1c23)c1cccc(C(F)(F)F)c1` was 62.1%. In the case of `COc1ccccc1NC(=O)CCN1C(=O)S/C(=C/c2ccc(OC)c(OC)c2)C1=O`, the displacement is 34.6%.

As for `Oc1ccc(Br)cc1C=NCc1ccco1`, the displacement was determined as 3.3%. For the compound `Cc1ccc(S(=O)(=O)Nc2ccc(S(=O)(=O)N3CCCCC3)cc2)cc1[N+](=O)[O-]`, the displacement amounted to -4%.

For `Cc1ccc(/C=C/C(=O)c2c3c(c(C)[nH]c2=O)CCCC3)cc1`, the displacement came to 49.3%.

In the case of `COc1ccc(C2Nc3ccccc3NC3=C2C(=O)CC(c2ccccc2)C3)c(OC)c1` (centres undefined), the displacement was 5.9%. Turning to `O=C(c1ccccc1Cl)N1CCN(c2nc(-c3ccccc3)c3cc(Br)ccc3n2)CC1`, the displacement amounted to -5.8%. The value for `CCOC(=O)C1=C(C)N=c2s/c(=C\c3ccc([N+](=O)[O-])cc3)c(=O)n2C1c1ccc(Cl)cc1` (centres undefined) was 9.2%; that for `CC(C(=O)NN)C1=NC(C)(C)Cc2ccccc21` (centres undefined) was -17.7%. With `O=c1oc2cc(O)ccc2cc1-c1csc(-c2ccc(-c3ccccc3)cc2)n1`, the displacement is 116%. Turning to `O=C1NC(=O)C(=Cc2cn(CCOc3ccc(Br)cc3)c3ccccc23)C(=O)N1`, the displacement was determined as 73.8%.

Consider `CC(=O)Nc1ccc(S(=O)(=O)N(Cc2ccccc2)C(C)C)cc1`, for which the displacement worked out at 130%. Consider `CC(Cc1ccccc1)NC(=O)CC(c1ccccc1)c1ccc(O)c(Cl)c1Cl` (centres undefined), for which the displacement came out at 2.6%. With `COc1ccc(C2Nc3ccccc3C(=O)N2Cc2ccco2)cc1COc1c(C)cccc1C` (centres undefined), the displacement is -10.4%. The value for `Cc1ccc(-c2ccccc2)n1-c1ccc(O)c(C(=O)O)c1` was 20.4%; that for `Fc1cc(F)c(F)c(SCCc2ccncc2)c1F` was 5.9%.

Take `O=C(O)c1ccc(-c2ccc(/C=C3/SC(=O)N(c4ccccc4)C3=O)o2)cc1`: the displacement is 27.7%. `CCOC(=O)C1=C(C)N=c2s/c(=C\c3ccco3)c(=O)n2C1c1ccccc1OC` (centres undefined): the displacement came to 74.3%.
